Results filed as inconclusive are left out. Calls of active or inactive are those of the source. How the source made its calls: active means hit-call score of the fitted dose curve at least 0.9, where 1 is the maximum; inconclusive means response in the unintended direction; inactive means score below 0.9.
molecular target: human CYP2D6, CYP2D6 (gene 1565) (UniProt P10635); assay: NVS_ADME_hCYP2D6: NovaScreen (NVS) CYP450-related Enzyme Activity (ADME) Assay for human CYP2D6 (AID 2283107)
Procedure, shortened: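 Biochemical fluorescence assay, insect-cell-derived enzyme. Read at 1 h; inhibition taken from loss of signal against acetonitrile. Screened at 10 uM in duplicate, with concentration series for actives.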

human CYP2D6, CYP2D6 (gene 1565), sequence (P10635 whole entry, looked up): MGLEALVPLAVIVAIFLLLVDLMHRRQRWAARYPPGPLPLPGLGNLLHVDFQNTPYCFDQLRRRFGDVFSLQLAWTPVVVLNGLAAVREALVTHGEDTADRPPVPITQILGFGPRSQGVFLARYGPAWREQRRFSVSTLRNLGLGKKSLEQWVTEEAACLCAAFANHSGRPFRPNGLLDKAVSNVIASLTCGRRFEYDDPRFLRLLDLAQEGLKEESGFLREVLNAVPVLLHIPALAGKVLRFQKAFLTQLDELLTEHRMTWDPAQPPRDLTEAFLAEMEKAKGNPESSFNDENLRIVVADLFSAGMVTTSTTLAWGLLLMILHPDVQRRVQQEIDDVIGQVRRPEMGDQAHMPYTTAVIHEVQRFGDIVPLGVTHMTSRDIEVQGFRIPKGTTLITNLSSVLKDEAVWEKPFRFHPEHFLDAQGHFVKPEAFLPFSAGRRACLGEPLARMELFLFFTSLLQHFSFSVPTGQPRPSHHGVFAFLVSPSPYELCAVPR

Compound	AC50
O=Nc1ccc(O)cc1	3.79 µM (active)
CCCCCCCCCCCCCCCC[N+](C)(C)CC	0.536 µM (active)
N#[N+]c1ccc2c(S(=O)(=O)[O-])cccc2c1O	3.97 µM (active)

molecular target: Cytochrome P450 2C19 (Homo sapiens) (UniProt P33261); assay: NVS_ADME_hCYP2C19: NovaScreen (NVS) CYP450-related Enzyme Activity (ADME) Assay for human CYP2C19 (AID 2283113);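 further: potency for inhibition seen as loss of fluorescent signal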
Procedure, shortened: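 Biochemical CYP2C19 inhibition screen: insect-cell recombinant protein plus fluorescent substrate, 1 h, fluorescence intensity. Acetonitrile defined baseline activity. Single 10 uM concentration in duplicate, with concentration-response follow-up for actives.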

Compound	AC50
CCCCC/C=C\C/C=C\CCCCCCCC(=O)OC	6.47 µM (active)
CC(C)(c1cc(Br)c(OCCO)c(Br)c1)c1cc(Br)c(OCCO)c(Br)c1	1.8 µM (active)
CCCCCCCCCCCCCCCC[N+](C)(C)CC	2.31 µM (active)
C/C=C\C/C=C/CCCCCCCCOC(C)=O	0.065 µM (active)
COc1ccc2nc(N)sc2c1	0.319 µM (active)
C#CC1(O)CC[C@H]2[C@@H]3CCC4=CCCC[C@@H]4[C@H]3CC[C@@]21C (some centres not stated)	0.032 µM (active)

molecular target: human Caspase 5 (CASP5), CASP5 (gene 838) (UniProt P51878); assay: NVS_ENZ_hCASP5: NovaScreen (NVS) Enzymatic Assay for human Caspase 5 (CASP5) (AID 2283137)
Sequence (P51878 whole entry, looked up): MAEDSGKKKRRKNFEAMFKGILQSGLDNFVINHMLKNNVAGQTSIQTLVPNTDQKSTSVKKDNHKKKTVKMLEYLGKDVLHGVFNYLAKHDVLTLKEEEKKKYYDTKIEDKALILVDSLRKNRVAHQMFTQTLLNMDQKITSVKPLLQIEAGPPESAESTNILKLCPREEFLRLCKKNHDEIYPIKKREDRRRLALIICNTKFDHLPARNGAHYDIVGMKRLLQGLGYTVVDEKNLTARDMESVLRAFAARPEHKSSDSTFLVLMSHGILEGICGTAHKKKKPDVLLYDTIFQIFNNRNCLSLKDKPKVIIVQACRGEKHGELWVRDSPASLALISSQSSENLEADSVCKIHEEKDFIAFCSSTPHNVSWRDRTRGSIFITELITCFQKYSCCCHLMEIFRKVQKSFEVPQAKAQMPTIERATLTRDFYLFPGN
Procedure, shortened: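 Loss of fluorescent signal versus DMSO scored for E. coli-derived human CASP5 cleaving a fluorescent substrate, 2 h post-dosing; compounds first tested at 25 uM in duplicate, hits rerun in concentration series with 50 uM top concentration.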

Compound	AC50	outcome
CCCCC/C=C\C/C=C\CCCCCCCC(=O)OC	6.61 µM (active)	
O=Nc1ccc(O)cc1	13.5 µM (active)	
c1ccc2c(c1)ccc1cc3c(ccc4ccccc43)cc12	5.15 µM (active)	
C=CCOCC(O)CCl (configuration not stated)		inactive
N#[N+]c1ccc2c(S(=O)(=O)[O-])cccc2c1O	9.03 µM (active)	

molecular target: human Beta-secretase (BACE), BACE1 (gene 23621) (UniProt P56817); assay: NVS_ENZ_hBACE: NovaScreen (NVS) Enzymatic Assay for human Beta-secretase (BACE) (AID 2283140);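 further: hits are inhibitors that reduce fluorescent substrate signal versus DMSO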
Sequence (P56817 whole entry, looked up): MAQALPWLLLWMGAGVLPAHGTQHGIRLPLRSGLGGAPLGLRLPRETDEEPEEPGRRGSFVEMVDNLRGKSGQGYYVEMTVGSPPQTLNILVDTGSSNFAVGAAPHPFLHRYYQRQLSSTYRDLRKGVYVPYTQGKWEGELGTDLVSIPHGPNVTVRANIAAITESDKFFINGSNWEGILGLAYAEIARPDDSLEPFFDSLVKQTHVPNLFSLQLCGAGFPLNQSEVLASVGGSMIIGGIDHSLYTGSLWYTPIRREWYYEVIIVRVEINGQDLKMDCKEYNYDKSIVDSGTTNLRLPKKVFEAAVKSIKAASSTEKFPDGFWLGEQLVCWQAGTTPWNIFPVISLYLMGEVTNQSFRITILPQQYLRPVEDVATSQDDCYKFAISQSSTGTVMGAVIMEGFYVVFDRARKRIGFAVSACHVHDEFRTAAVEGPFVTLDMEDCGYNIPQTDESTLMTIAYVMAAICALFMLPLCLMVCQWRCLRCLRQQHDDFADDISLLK
Experimental: NVS_ENZ_hBACE is a biochemical, single-readout assay that uses extracted gene-proteins from SF9 in a cell-free assay. Measurements were taken 1 hour after chemical dosing in a 96-well plate.NVS_ENZ_hBACE is one of one assay component(s) measured or calculated from the NVS_ENZ_hBACE assay. It is designed to make measurements of enzyme activity, a form of enzyme reporter, as detected with fluorescence intensity signals by Fluorescence technology.Data from the assay component NVS_ENZ_hBACE was analyzed into 1 assay endpoint. This assay endpoint, NVS_ENZ_hBACE, was analyzed in the positive analysis fitting direction relative to DMSO as the negative control and baseline of activity. Using a type of enzyme reporter, loss-of-signal activity can be used to understand changes in the enzymatic activity as they relate to the gene BACE1. Furthermore, this assay endpoint can be referred to as a primary readout, because […]. To generalize the intended target to other relatable targets, this assay endpoint is annotated to the protease intended target family, where the subfamily is aspartate protease.
Binding assays used specific radioligands (tritiated, iodinated) with non-radioactive competitive displacement ligands in agonist or antagonist protocols (as indicated) and various reference compounds and inhibitors to titrate specific binding to receptors and transporters. Most enzyme assays (CYPs, kinases, phosphatases, proteases, HDACs) used recombinant protein and specific substrates (fluorescence mostly, some colorimetric and radioactive) and inhibitors, followed by a biochemical separation of substrate and product. All assays for the biochemical HTS were initially run in duplicate at a single concentration (10 uM for CYP450 assays and 25 uM for all others). […] Each assay was run with positive and negative controls, and concurrent controls on every plate. The follow-up (secondary) screen tested active chemical-pairs in concentration series, as well as a few additional assays not tested in the primary screen, some selected negative inactives, and several cases re-run in the concentration series for confirmatory purposes.

Compound	AC50	outcome
c1ccc2c(c1)ccc1cc3c(ccc4ccccc43)cc12	13 µM (active)	
CC1(C)S[C@@H]2[C@H](NC(=O)COc3ccccc3)C(=O)N2[C@H]1C(=O)O		inactive
C=CCOCC(O)CCl (configuration not stated)		inactive
CCCCCCCCCCCCCCCC[N+](C)(C)CC	6.41 µM (active)	
CCCCC(CC)COC(=O)c1ccccc1O (configuration not stated)	11.1 µM (active)	

molecular target: human Dual Specificity Protein Phosphatase 3 (DUSP3), DUSP3 (gene 1845) (UniProt P51452); assay: NVS_ENZ_hDUSP3: NovaScreen (NVS) Enzymatic Assay for human Dual Specificity Protein Phosphatase 3 (DUSP3) (AID 2283152);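 further: phosphatase activity of recombinant human DUSP3 on a fluorogenic substrate without cells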
Sequence (P51452 whole entry, looked up): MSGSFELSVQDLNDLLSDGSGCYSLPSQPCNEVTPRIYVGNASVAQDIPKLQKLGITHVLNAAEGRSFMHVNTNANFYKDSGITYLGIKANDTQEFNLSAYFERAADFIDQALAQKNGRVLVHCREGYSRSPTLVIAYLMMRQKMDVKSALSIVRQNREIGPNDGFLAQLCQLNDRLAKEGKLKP
Procedure, shortened: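 Cell-free fluorescence-intensity enzyme activity assay with recombinant protein and substrate; loss of signal fitted relative to DMSO baseline. Primary screen in duplicate at 25 uM, actives then run in concentration series; measured 0 h after dosing.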

Compound	AC50
CCCCCCCCCCCCCCCC[N+](C)(C)CC	20.8 µM (active)
O=C1CCC(=O)N1Cl	16.5 µM (active)
N#[N+]c1ccc2c(S(=O)(=O)[O-])cccc2c1O	14.9 µM (active)

molecular target: human Ephrin type-A Receptor 1 (EphA1), EPHA1 (gene 2041) (UniProt P21709); assay: NVS_ENZ_hEphA1: NovaScreen (NVS) Enzymatic Assay for human Ephrin type-A Receptor 1 (EphA1) (AID 2283158);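 further: activity is signal loss versus DMSO meaning EphA1 kinase inhibition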
Sequence (P21709 whole entry, looked up): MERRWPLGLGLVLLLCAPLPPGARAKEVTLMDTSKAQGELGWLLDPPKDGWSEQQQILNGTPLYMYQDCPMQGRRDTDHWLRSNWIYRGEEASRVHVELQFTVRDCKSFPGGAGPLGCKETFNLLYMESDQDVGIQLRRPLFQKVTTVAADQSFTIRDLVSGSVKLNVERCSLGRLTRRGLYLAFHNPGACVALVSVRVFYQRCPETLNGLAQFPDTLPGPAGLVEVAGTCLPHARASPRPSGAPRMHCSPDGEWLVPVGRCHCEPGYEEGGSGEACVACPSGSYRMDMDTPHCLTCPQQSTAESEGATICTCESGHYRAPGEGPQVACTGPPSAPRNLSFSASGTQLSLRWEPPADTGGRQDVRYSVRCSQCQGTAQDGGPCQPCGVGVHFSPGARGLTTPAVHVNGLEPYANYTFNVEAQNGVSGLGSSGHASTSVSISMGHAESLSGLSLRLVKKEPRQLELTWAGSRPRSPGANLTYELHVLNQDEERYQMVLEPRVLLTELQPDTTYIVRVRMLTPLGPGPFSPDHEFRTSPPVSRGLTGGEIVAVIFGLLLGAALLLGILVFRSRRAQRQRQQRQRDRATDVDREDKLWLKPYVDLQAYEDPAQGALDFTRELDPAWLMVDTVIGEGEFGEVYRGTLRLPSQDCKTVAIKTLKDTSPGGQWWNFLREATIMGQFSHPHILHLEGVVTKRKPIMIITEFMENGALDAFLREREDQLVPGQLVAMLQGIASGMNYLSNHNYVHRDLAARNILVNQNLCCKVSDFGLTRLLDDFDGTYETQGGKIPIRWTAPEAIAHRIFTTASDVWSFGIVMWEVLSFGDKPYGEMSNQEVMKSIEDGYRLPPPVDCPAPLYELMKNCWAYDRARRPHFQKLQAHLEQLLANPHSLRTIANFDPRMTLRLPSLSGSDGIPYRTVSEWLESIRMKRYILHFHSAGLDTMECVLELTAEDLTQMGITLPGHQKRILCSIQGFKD
Procedure, shortened: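 Here the EphA1 protein is recombinant and the substrate fluorescent, with electrophoretic separation before fluorescence detection at 1 hour. Signal loss against DMSO defines activity; plate controls included; follow-up concentration series reach 50 uM.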

Compound	outcome	AC50
CC(C)(c1cc(Br)c(OCCO)c(Br)c1)c1cc(Br)c(OCCO)c(Br)c1	inactive	
S=C(NC1CCCCC1)NC1CCCCC1	inactive	
Cc1ccc(N)c([N+](=O)[O-])c1		43.4 µM (active)
CCCCCCCCCCCCCCCC[N+](C)(C)CC	inactive	
C/C=C\C/C=C/CCCCCCCCOC(C)=O	inactive	
CNC(=S)N(C)C		18.6 µM (active)
COCCOCCOCCOCCOC	inactive	
CCC(CC)C(=O)O		4.56 µM (active)
Cc1cc(C)c(C)c(C)c1	inactive	
N#[N+]c1ccc2c(S(=O)(=O)[O-])cccc2c1O	inactive	
